An excerpt weighted towards active compounds, which were near 6.9% of everything screened.
BAZ2B block – blocks human BAZ2B; Q9UIF8; AlphaScreen BAZ2B-H3K14Ac peptide displacement; Potency, µM (doses to about 114 µM), for the others: at the top dose activity change, negative = inhibition, most hits filed as inhibitors; 4.4% of 360,000 active; AID 504333; note: % is set by controls: 0 for no effect and ±100 for the full control effect; nearly all actives have a fitted effect of over 60% in size
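BAZ2B 50 nM plus b-H3(5-23)K14Ac 50 nM, PBS pH 7.4/0.01% Tween-20, 30 min RT; compound added (max 110 uM), 30 min RT; streptavidin donor/Ni-chelate acceptor beads 10 ug/mL final, 20 min dark; AlphaScreen read.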
VDR inhibitor – blocks the human vitamin D receptor | P11473 | VDR-SRC2-3 peptide fluorescence polarization, 2 h | Potency, µM, without a hit: max response, negative = inhibition, hits mostly inhibitors | 0.93% of 400,000 active; note: % is set by controls: 0 for no effect and ±100 for the full control effect
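Inhibition of the VDR/SRC2-3 peptide interaction is quantified by fluorescence polarization. Compounds (23 nl, pintool) incubate with the reagents for 2 hours at ambient room temperature.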
PLK1 PBD block – blocks phosphopeptide binding to human PLK1 polo-box domain; 2.8% of 360,000 active; Plk1 PBD binding of FITC phosphopeptide, fluorescence polarization; P53350; Potency, µM, without a hit: max response, negative = inhibition, usual class: inhibitors; AID 720504; note: series mostly up to about 57 µM; % is set by controls: 0 for no effect and ±100 for the full control effect; nearly all actives have a fitted effect of over 65% in size
HP1b binding inh – HP1-beta chromodomain-methylated histone interaction inhibition; P83916; AlphaScreen HP1-beta / biotin-H3K9me3 peptide binding; Potency, µM (titrated, usually from 114 µM), without a hit: at the highest dose activity change, negative = inhibition, actives largely listed as inhibitors; 0.56% of 390,000 active; AID 540317; note: nearly all actives have a fitted effect of over 70% in size
Target sequence (P83916 whole entry, looked up): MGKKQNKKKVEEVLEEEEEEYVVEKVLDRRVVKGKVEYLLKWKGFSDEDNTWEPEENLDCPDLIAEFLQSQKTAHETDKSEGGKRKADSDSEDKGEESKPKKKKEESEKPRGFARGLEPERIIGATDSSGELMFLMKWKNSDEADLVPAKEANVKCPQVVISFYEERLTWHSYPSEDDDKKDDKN
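AlphaScreen: HP1-beta (50 nM) preformed 30 min with biotin-H3(1-18)K9me3 peptide (50 nM) in PBS pH 7.4, 0.01% Tween-20. Compound added for 30 min at RT, then streptavidin donor/nickel chelate acceptor beads (10 ug/mL) for 30 min.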
L3MBTL1 inh – blocks human L3MBTL1 | AlphaScreen L3MBTL1–H3K9me1 peptide binding | Q9Y468 | Potency, µM (series often up to 57.1 µM), for the others: at the top dose activity, negative = inhibition, usual class: inhibitors | AID 485360 | 0.66% of 230,000 active; note: % is set by controls: 0 for no effect and ±100 for the full control effect; nearly all actives have a fitted effect of over 60% in size
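L3MBTL1 50 nM + b-AHA-H3(1-15)K9me1 75 nM, 30 min RT; compound added, 30 min RT; streptavidin donor/Ni-chelate acceptor beads 10 ug/mL each final, 30 min RT dark; AlphaScreen read.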
JMJD2A Tudor inh – JMJD2A Tudor domain (human) inhibition | O75164 | AlphaScreen JMJD2A-Tudor / H3K4me3 peptide binding | Potency, µM (doses to about 114 µM), inactives show top-dose activity change, negative = inhibition, hits mostly inhibitors | 4.4% of 390,000 active | AID 504339; note: % is set by controls: 0 for no effect and ±100 for the full control effect; nearly all actives have a fitted effect of over 50% in size
* = called active by the depositor; ? = inconclusive; · = not tested or not shown; [ ] = another dose, or the depositor's remark. Calls come from the whole dose curve; as a rule, active = well fitted curve in the direction sought with a large enough effect; inconclusive = small, poorly fitted or top-dose-only effect, or another doubt; inactive = no such curve, though single readings can be large; an effect the other way counts as inactive or inconclusive. Potency is the fitted concentration of half-maximal effect.

SMILES | BAZ2B block | VDR inhibitor | PLK1 PBD block | HP1b binding inh | L3MBTL1 inh | JMJD2A Tudor inh
O=[N+]([O-])c1cc(S(=O)(=O)C(F)(F)F)ccc1N1CCN(c2ccccc2)CC1 | 8.91µM* | -15.4% | -0.4% | ? | ? | ?
N#Cc1c([N+](=O)[O-])cc([N+](=O)[O-])cc1S(=O)(=O)Cc1ccccc1 | ? | 39.8µM* | 1.06µM* | -38.0% | -9.8% | 79.4µM*
O=C(NC1CC(=O)N(c2ccccc2)C1)c1ccc(S(=O)(=O)N2CCCC2)cc1 (stereo not drawn) | 1.9% | 12.3% | · | 44.6% | · | -14.3%
Cc1ccc(CNC(=O)CC(C)S(=O)(=O)c2cc3c(cc2C)NC(=O)CO3)cc1 (stereo not drawn) | -32.9% | 8.4% | -1.7% | 37.9% | 3.3% | -19.0%
C[n+]1ccc(/C=C/c2ccc(Br)cc2)cc1 | 56.2µM* | -7.1% | -0.9% | 14.1% | 1.6% | -3.4%
O=C(CN1CCCCCC1)Nc1nc2ccccc2s1 | · | 15.4% | -12.0% | ? | · | 22.4µM*
S=C(Nc1ccc(Br)cc1Cl)Nn1cnnc1 | ? | ? | 9.47µM* | -18.9% | 1.2%[11.4 µM] | -17.9%
O=c1cc(-c2ccc(O)cc2)oc2c1ccc1ccccc12 | -33.7% | 15.8% | -1.3% | 65.9% | -6.8% | -32.0%
O=C(Nc1ccccc1)c1ccc(C(=O)Nc2ccccc2)nc1 | -8.4% | -10.8% | 18.9µM* | ? | 4.5% | ?
CC(=O)c1ccc(NC(=O)CNCC(c2ccccc2)N(C)C)cc1 (stereo not drawn) | 1.2% | ? | 18.9µM* | 9.3% | -23.5% | 2.82µM*
CC(=O)c1ccc(NS(=O)(=O)c2ccccc2)cc1 | 7.8% | -4.9% | -9.0% | 13.5% | · | -26.3%
Fc1cnc(Cl)nc1NC1CCCCC1 | 2.0% | ? | 21.2µM* | 14.4% | · | ?
CCN(CC)CCNC(=O)C1CCN(c2cc(C)nc3c(-c4ccc(Cl)cc4)c(C)nn23)CC1 | -3.2% | -18.4% | · | 29.2% | · | -6.4%
OC[C@@H]1CN(Cc2cccs2)C[C@H](n2cnc3c(NCc4ccco4)ncnc32)O1 | · | · | -0.2% | · | · | ·
N#CCCN(C(=S)NC(=O)c1cccs1)c1ccccc1F | ? | ? | 18.9µM* | ? | -7.6% | ?
COc1ccc(CN2CCN(C(=O)c3cccc4ccccc34)CC2)cc1Br | 50.1µM* | 3.7% | -10.5% | -16.9% | -6.5% | 17.8µM*
COCc1cc(=O)[nH]c(Nc2nc3ccccc3o2)n1 | 39.8µM* | 9.4% | -5.9% | 47.0% | 0.4% | 79.4µM*
Cn1c(=O)c2[nH]c(CN(Cc3ccccc3)Cc3ccccc3)nc2n(C)c1=O | 2.4% | 19.1% | 1.4% | 20.6% | -0.5% | -8.3%
CC(C(=O)OCC(=O)c1ccccc1)N1C(=O)c2ccccc2C1=O (stereo not drawn) | 0.2% | ? | 29.9µM* | -8.6% | 15.3% | -9.1%
COc1ccc2c(c1)-c1nc(/N=C/c3cccc(OC)c3O)sc1CC2 | 50.1µM* | 7.7% | -11.5% | ? | -1.5% | ?
COc1ccc(-n2ccnc(NCCc3ccc(S(N)(=O)=O)cc3)c2=O)cc1 | -12.6% | -2.6% | · | -1.1% | · | -22.1%
CSc1ccccc1NC(=O)CSc1n[nH]c(N)n1 | -0.1% | -6.8% | -3.3% | 35.3% | -0.2% | 10.0%
N#C/C(=C\c1cccc(Oc2ccccc2)c1)C(=O)N1CCOCC1 | -1.2% | 44.7µM* | ? | 18.6% | -3.1% | -15.8%
Cc1cc(C)n(CCNC(=O)[C@H]2O[C@@H](n3ccc(=O)[nH]c3=O)[C@H](O)[C@@H]2O)n1 | · | · | -9.7% | · | · | ·
COc1ccc(S(=O)(=O)N2CCC(C(=O)NCCCc3ccccc3)CC2)cc1 | -1.4% | -4.6% | -4.0% | 34.3% | · | -15.9%
CC1CCN(c2ccc3c(c2)S(=O)(=O)c2cccc(C(=O)NC4CCCCC4)c2C3=O)CC1 | -5.2% | -17.3% | -4.1% | 17.4% | 6.1% | -12.9%
COc1ccc(/C=C2/C(=O)ON=C2C)cc1Cl | -31.2% | ? | 2.12µM* | -4.5% | · | -26.5%
CCc1ccccc1NC(=O)C(NS(=O)(=O)c1ccc2c(c1)CCC(=O)N2)c1ccccc1 (stereo not drawn) | -1.9% | -5.6% | · | 37.5% | · | 2.4%

Assay outcomes deposited in PubChem by National Center for Advancing Translational Sciences (NCATS).
